Hits are enriched below; roughly 7.3% of the tested compounds scored in any of these assays.
FLuc counter = qHTS profiling assay for firefly luciferase inhibitor/activator using purifed enzyme and Km concentrations of substrates (counterscreen for miR-21 project) | Luciferin 4-monooxygenase (Photinus pyralis), P08659 | purified FLuc, Km substrates, luminescence inhibition | Potency, µM (titrated, usually from 57.5 µM), most hits filed as inhibitors | 360,000 compounds, 6.9% hits | AID 588342, 2011; also: nearly all actives have a fitted effect of over 55% in size
Target sequence (P08659 whole entry, looked up): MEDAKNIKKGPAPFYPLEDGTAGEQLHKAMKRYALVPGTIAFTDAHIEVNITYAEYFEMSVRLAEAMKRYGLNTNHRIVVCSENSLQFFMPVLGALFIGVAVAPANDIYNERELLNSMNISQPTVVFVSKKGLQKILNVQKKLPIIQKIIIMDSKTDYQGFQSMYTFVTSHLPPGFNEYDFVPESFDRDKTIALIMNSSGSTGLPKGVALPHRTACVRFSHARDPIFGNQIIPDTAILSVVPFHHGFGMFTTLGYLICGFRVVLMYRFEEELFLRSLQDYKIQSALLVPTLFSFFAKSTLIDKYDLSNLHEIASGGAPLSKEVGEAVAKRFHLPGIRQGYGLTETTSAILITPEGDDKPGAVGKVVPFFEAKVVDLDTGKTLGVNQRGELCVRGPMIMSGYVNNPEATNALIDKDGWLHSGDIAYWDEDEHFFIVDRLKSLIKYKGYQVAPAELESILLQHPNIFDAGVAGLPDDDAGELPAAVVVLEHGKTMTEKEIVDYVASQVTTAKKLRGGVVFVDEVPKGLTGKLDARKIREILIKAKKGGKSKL
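Purified P. pyralis luciferase (10nM final) with 10uM D-luciferin and 10uM ATP (Km levels) in 50mM Tris acetate pH 7.5, 10mM Mg acetate, 0.01% Tween-20, 0.05% BSA; qHTS 6-point titration, ~60 µM downward; luminescence read.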
Rab9 promoter act = qHTS Assay for Rab9 Promoter Activators; Huh7 Rab9 promoter-luciferase reporter, luminescence, 24 h; Potency, µM (series often up to 9.22 µM), usual class: activators; 320,000 compounds, 2.8% hits; AID 485297, 2010; also: nearly all actives have a fitted effect of over 60% in size
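Rab9 promoter-driven luciferase in stably transfected Huh7 cells; 1500 cells/well rested 2 h, exposed to compound in DMSO for 24 h at 37 °C, 5% CO2. Luminescence read 10 min after adding luciferase reagent at ambient temperature.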
SMN2 splice up = qHTS Assay for Enhancers of SMN2 Splice Variant Expression | 210,000 compounds, 2.8% hits | Potency, µM (highest dose often 46.1 µM), usual class: activators | AID 1458, 2008 | HEK293 SMN2-luciferase splicing reporter, luminescence, 30-36 h; also: nearly all actives have a fitted effect of over 55% in size
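HEK293 cells carry an SMN2 […]–luciferase reporter in which exon 7 inclusion puts luciferase in frame. Cells were plated 10-12 h before compound addition, then incubated 30-36 h at 37C. ONE-Glo luminescence was read; sodium butyrate at 4.5 mM final served as control.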
KinaseGlo FLuc = Counterscreen for Luciferase (Kinase-Glo TM) Inhibition. Kinase-Glo luciferase, ATP luminescence, 8 min. Potency, µM (series often up to 38.3 µM), actives largely listed as inhibitors. Luciferin 4-monooxygenase (Photuris pensylvanica), Q27757. 200,000 compounds, 0.28% hits; also: nearly all actives have a fitted effect of over 60% in size
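Recombinant Kinase-Glo luciferase, 10 uM ATP (linear range), luciferin; imidazole pH 7.2 / KCl / MgCl2 / Tween / BSA buffer; 8 min RT; luminescence.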
NPC1 prom act = qHTS Assay for NPC1 Promoter Activators. Huh7 NPC1 promoter luciferase reporter, 24 h. Potency, µM (titrated, usually from 9.22 µM), actives largely listed as activators. 320,000 compounds, 2.4% hits. AID 485313, 2010; also: nearly all actives have a fitted effect of over 60% in size
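Cells: Huh7 expressing luciferase under the NPC1 promoter, 1500/well. Seeded 2 h, compound added, incubated 24 h at 37 °C. Luciferase reagent, 10 min ambient, then luminescence.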
ELG1 genotoxic = qHTS screen for small molecules that induce genotoxicity in human embryonic kidney (HEK293T) cells expressing luciferase-tagged ELG1; HEK293T ELG1-luciferase reporter, luminescence, 16 h; Potency, µM (top dose mostly 46 µM), usual class: activators; 330,000 compounds, 1.3% hits; also: nearly all actives have a fitted effect of over 60% in size
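Reporter readout depends on ELG1 protein level, which increases with genetic stress. After 16 hr compound exposure at 37 °C, luciferase activity was quantified using ONE-Glo.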
A number is an active result. Calls follow the shape of the dose curve; as a rule, active = well fitted curve in the direction sought with a large enough effect; inconclusive = small, poorly fitted or top-dose-only effect, or another doubt; inactive = no such curve, though single readings can be large; an effect the other way counts as inactive or inconclusive.

`CCN(CC)c1ccc2cc(NC(=O)CCC(=O)O)c(=O)oc2c1` gave FLuc counter 6.7µM, Rab9 promoter act inactive, SMN2 splice up inactive, KinaseGlo FLuc inactive, NPC1 prom act inactive and ELG1 genotoxic inactive.
For COc1cc2nc(NC(=O)c3ccco3)sc(=O)c2cc1OC the results were FLuc counter inactive, Rab9 promoter act inactive, NPC1 prom act inactive and ELG1 genotoxic inactive.
`CC(C)(C)c1ccc(CSC2=Nc3ccccc3C3=NC(CC(=O)NCc4cccs4)C(=O)N23)cc1` (centres undefined) gave FLuc counter inactive.
For c1ccc(C2=NNC(c3ccccn3)=NN2)nc1 the results were FLuc counter 3.4µM, Rab9 promoter act 0.71µM, NPC1 prom act 3.5µM and ELG1 genotoxic inconclusive.
For Nc1ccccc1C(=O)NCc1ccc(F)cc1 the results were FLuc counter inactive, Rab9 promoter act inactive, SMN2 splice up inactive, KinaseGlo FLuc inactive, NPC1 prom act inactive and ELG1 genotoxic inactive.
CCN(CC(=O)Nc1c(F)cccc1F)C(=O)C1CC1 was read as FLuc counter inactive, Rab9 promoter act inactive, NPC1 prom act inactive and ELG1 genotoxic inactive.
`CCOc1ccc(C(=O)Nc2cccc(C(=O)O)c2)cc1Cl` gave FLuc counter 0.239µM, Rab9 promoter act inconclusive, SMN2 splice up 0.562µM, KinaseGlo FLuc inactive, NPC1 prom act inconclusive and ELG1 genotoxic inactive.
For Cc1cccc(-c2nsc(SCC(=O)Nc3cc(C)on3)n2)c1 the results were FLuc counter inactive, Rab9 promoter act inactive, SMN2 splice up inactive, KinaseGlo FLuc inactive, NPC1 prom act inactive and ELG1 genotoxic inactive.
Screening O=C(Nc1nc(-c2cccs2)cs1)c1ccc(Cl)s1 returned FLuc counter 13µM, Rab9 promoter act inactive, SMN2 splice up inactive, KinaseGlo FLuc inactive, NPC1 prom act inactive and ELG1 genotoxic inconclusive.
c1csc(-c2noc(COc3ccc4c(c3)CCCC4)n2)c1 was read as FLuc counter 11µM, Rab9 promoter act 2.8µM, SMN2 splice up 13µM, KinaseGlo FLuc inactive, NPC1 prom act 4µM and ELG1 genotoxic 18µM.
`CCOC(=O)c1cn2nc(Oc3ccccc3)ccc2n1` gave FLuc counter 15µM, Rab9 promoter act 2.8µM, NPC1 prom act 2.2µM and ELG1 genotoxic inconclusive.
Screening Cn1c(SCC(=O)Nc2cccc(C(=O)O)c2)nnc1-c1cc2cc(Br)ccc2o1 returned FLuc counter 2.69µM, Rab9 promoter act inactive, KinaseGlo FLuc inactive, NPC1 prom act inactive and ELG1 genotoxic inactive.
`CC(C)(C)c1ccc2c(c1)OC(C(=O)N/N=C\c1ccc(-c3cccc(C(=O)O)c3)o1)CO2` (centres undefined) gave FLuc counter 19µM, Rab9 promoter act inactive, NPC1 prom act inactive and ELG1 genotoxic inactive.
Screening COc1ccc2nc3oc(C(=O)N4CC(C)CC(C)C4)cc3cc2c1 (centres undefined) returned FLuc counter 21µM, Rab9 promoter act inactive, NPC1 prom act inactive and ELG1 genotoxic inactive.
Screening CCOc1cccc2cc(-c3nc4ccc(C(=O)O)cc4[nH]3)c(=O)oc12 returned FLuc counter 0.379µM, Rab9 promoter act inconclusive and NPC1 prom act inconclusive.
For O=C(N/N=C/c1cn(-c2ccccc2)nc1-c1ccc(F)cc1)c1ccc2c(c1)OCO2 the results were FLuc counter 4.3µM, Rab9 promoter act inactive, SMN2 splice up inactive, KinaseGlo FLuc inactive, NPC1 prom act inactive and ELG1 genotoxic inactive.
`Cc1onc(C(=O)Nc2sc3c(c2C#N)CCCC3)c1[N+](=O)[O-]` gave FLuc counter 13µM, Rab9 promoter act inconclusive, KinaseGlo FLuc inactive, NPC1 prom act inactive and ELG1 genotoxic inactive.
Screening CCCCCCCNC(=O)C1(CC2CC(c3ccc(Cl)cc3)=NO2)CCN(C(=O)CCCCCBr)CC1 (centres undefined) returned FLuc counter inactive, Rab9 promoter act inactive, NPC1 prom act inactive and ELG1 genotoxic inactive.
`CCN(CC)c1ccc(/C=N/NC(=O)c2ccc3nc[nH]c3c2)cc1` gave FLuc counter 19µM, Rab9 promoter act inactive, NPC1 prom act inactive and ELG1 genotoxic inactive.
`O=c1[nH]c(-c2ccncc2)nc2ccccc12` gave FLuc counter inconclusive, Rab9 promoter act inactive, SMN2 splice up inactive, KinaseGlo FLuc inactive, NPC1 prom act inactive and ELG1 genotoxic inactive.
`O=C(Nc1ccccc1)c1ccc(-n2cnnn2)cc1` gave FLuc counter inactive, Rab9 promoter act inconclusive, NPC1 prom act inactive and ELG1 genotoxic inactive.
For CC(C)Sc1nc2c(c(=O)n(C)c(=O)n2C)n1Cc1ccc(Cl)cc1 the results were FLuc counter inactive, Rab9 promoter act inactive, SMN2 splice up inactive, KinaseGlo FLuc inactive, NPC1 prom act inactive and ELG1 genotoxic inactive.
For COc1ccc(NC(=O)COC(=O)C2CC(=O)N(c3ccc(OC(C)C)cc3)C2)cc1 (centres undefined) the results were FLuc counter inactive, Rab9 promoter act inactive, NPC1 prom act inactive and ELG1 genotoxic inactive.
Screening O=C(Cc1ccc(F)cc1)N1CCC(CC2CC(c3ccc(Cl)cc3)=NO2)(C(=O)NCC2CCCCC2)CC1 (centres undefined) returned FLuc counter inactive, Rab9 promoter act inactive, NPC1 prom act inactive and ELG1 genotoxic inactive.
OCc1nc2ccccc2n1CCCOc1ccc(Br)cc1 was read as FLuc counter 11µM, SMN2 splice up inactive and KinaseGlo FLuc inactive.
Screening CC(Sc1nnc(-c2cccnc2)n1N)C(=O)NCCC1=CCCCC1 (centres undefined) returned FLuc counter inactive, Rab9 promoter act inactive, NPC1 prom act inactive and ELG1 genotoxic inactive.
O=C(Cc1cccs1)NCc1ccc(Cl)cc1Cl was read as FLuc counter 15.1µM, Rab9 promoter act 2.82µM, NPC1 prom act 3.16µM and ELG1 genotoxic inconclusive.
`COc1ccc(OCC(=O)N/N=C/c2cccn2-c2cccc(C(=O)O)c2)cc1` gave FLuc counter 13µM, Rab9 promoter act inactive, NPC1 prom act inactive and ELG1 genotoxic inactive.
`Cc1ccc(Oc2cnc3ccccc3n2)cc1` gave FLuc counter 12µM, Rab9 promoter act inconclusive, SMN2 splice up inactive, KinaseGlo FLuc inactive, NPC1 prom act inconclusive and ELG1 genotoxic inactive.
